Where a name gives a salt, the structure may show the parent alone. ± gives the standard deviation of the averaged measurements.
Tests used:
[1] = system: Saccharomyces cerevisiae BY4741 SeMeCo community; test: mean cell size (pixel area) (pixels); higher = larger cells; conditions: 10 µM; 24 h; SM minimal medium
How it was run: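 A fluorescent Saccharomyces cerevisiae BY4741 community carrying four plasmids was used, with each plasmid complementing one auxotrophy and bearing a fluorescent marker. An overnight preculture at OD600 = 1.0 was diluted to OD600 = 0.3, and 70 µl went into 384-well plates acoustically predosed with drug (final 10 µM) in SM medium for 24 h. After paraformaldehyde fixation, cells were imaged by automated confocal microscopy and analysed in Harmony, giving the mean cell pixel area per well. Each value is the average of 3 replicates. Same SeMeCo high-content imaging drug screen: Selleck FDA-approved drugs at 10 µM, 24 h in SM medium, 384-well plates, 3 replicates.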

[2] = system: Saccharomyces cerevisiae BY4741 SeMeCo community; test: z-score of subpopulation abundance vs DMSO median, subpopulation auxotrophic for M; higher = larger share of this subpopulation than in DMSO controls; conditions: 10 µM; 24 h; SM minimal medium; subpopulation (auxotrophy): M
How it was run: (§1)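 Scoring was based on each subpopulation's abundance, expressed as a z-score against the vehicle-well median. A Saccharomyces cerevisiae BY4741 community with four plasmids, each restoring one auxotrophy and encoding a distinct fluorescent protein, was pre-grown overnight to OD600 1.0, diluted to 0.3, and added at 70 µl to 384-well plates acoustically predosed with library drugs (10 µM final). It then grew 24 h in minimal SM medium before paraformaldehyde fixation and automated confocal microscopy, with single-auxotroph fluorescent strains setting thresholds and autofluorescence correction.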

[3] = system: Saccharomyces cerevisiae BY4741 SeMeCo community; test: z-score of subpopulation abundance vs DMSO median, subpopulation auxotrophic for L; higher = larger share of this subpopulation than in DMSO controls; conditions: 10 µM; 24 h; SM minimal medium; subpopulation (auxotrophy): L
How it was run: as §1

[4] = system: Saccharomyces cerevisiae BY4741 SeMeCo community; test: z-score of subpopulation abundance vs DMSO median, subpopulation auxotrophic for U; higher = larger share of this subpopulation than in DMSO controls; conditions: 10 µM; 24 h; SM minimal medium; subpopulation (auxotrophy): U
How it was run: as §1

[5] = system: Saccharomyces cerevisiae BY4741 SeMeCo community; test: z-score of subpopulation abundance vs DMSO median, subpopulation auxotrophic for LU; higher = larger share of this subpopulation than in DMSO controls; conditions: 10 µM; 24 h; SM minimal medium; subpopulation (auxotrophy): LU
How it was run: as §1

[6] = system: Saccharomyces cerevisiae BY4741 SeMeCo community; test: z-score of subpopulation abundance vs DMSO median, subpopulation auxotrophic for LM; higher = larger share of this subpopulation than in DMSO controls; conditions: 10 µM; 24 h; SM minimal medium; subpopulation (auxotrophy): LM
How it was run: as §1

[7] = system: Saccharomyces cerevisiae BY4741 SeMeCo community; test: z-score of subpopulation abundance vs DMSO median, subpopulation auxotrophic for HM; higher = larger share of this subpopulation than in DMSO controls; conditions: 10 µM; 24 h; SM minimal medium; subpopulation (auxotrophy): HM
How it was run: as §1

[8] = system: Saccharomyces cerevisiae BY4741 SeMeCo community; test: z-score of subpopulation abundance vs DMSO median, subpopulation auxotrophic for HU; higher = larger share of this subpopulation than in DMSO controls; conditions: 10 µM; 24 h; SM minimal medium; subpopulation (auxotrophy): HU
How it was run: as §1

[9] = system: Saccharomyces cerevisiae BY4741 SeMeCo community; test: z-score of subpopulation abundance vs DMSO median, subpopulation auxotrophic for UM; higher = larger share of this subpopulation than in DMSO controls; conditions: 10 µM; 24 h; SM minimal medium; subpopulation (auxotrophy): UM
How it was run: as §1

[10] = system: Saccharomyces cerevisiae BY4741 SeMeCo community; test: z-score of subpopulation abundance vs DMSO median, subpopulation auxotrophic for HL; higher = larger share of this subpopulation than in DMSO controls; conditions: 10 µM; 24 h; SM minimal medium; subpopulation (auxotrophy): HL
How it was run: as §1

[11] = system: Saccharomyces cerevisiae BY4741 SeMeCo community; test: z-score of subpopulation abundance vs DMSO median, subpopulation auxotrophic for HLU; higher = larger share of this subpopulation than in DMSO controls; conditions: 10 µM; 24 h; SM minimal medium; subpopulation (auxotrophy): HLU
How it was run: as §1

[12] = system: Saccharomyces cerevisiae BY4741 SeMeCo community; test: z-score of subpopulation abundance vs DMSO median, subpopulation auxotrophic for HLM; higher = larger share of this subpopulation than in DMSO controls; conditions: 10 µM; 24 h; SM minimal medium; subpopulation (auxotrophy): HLM
How it was run: as §1

[13] = system: Saccharomyces cerevisiae BY4741 SeMeCo community; test: z-score of subpopulation abundance vs DMSO median, subpopulation auxotrophic for HUM; higher = larger share of this subpopulation than in DMSO controls; conditions: 10 µM; 24 h; SM minimal medium; subpopulation (auxotrophy): HUM
How it was run: as §1

[14] = system: Saccharomyces cerevisiae BY4741 SeMeCo community; test: z-score of subpopulation abundance vs DMSO median, subpopulation auxotrophic for LUM; higher = larger share of this subpopulation than in DMSO controls; conditions: 10 µM; 24 h; SM minimal medium; subpopulation (auxotrophy): LUM
How it was run: as §1

[15] = system: Saccharomyces cerevisiae BY4741 SeMeCo community; test: z-score of prototroph abundance vs DMSO median; higher = larger share of this subpopulation than in DMSO controls; conditions: 10 µM; 24 h; SM minimal medium; subpopulation (auxotrophy): Prototroph
How it was run: as §1

[16] = system: Saccharomyces cerevisiae BY4741 SeMeCo community; test: z-score of subpopulation abundance vs DMSO median, subpopulation auxotrophic for H; higher = larger share of this subpopulation than in DMSO controls; conditions: 10 µM; 24 h; SM minimal medium; subpopulation (auxotrophy): H
How it was run: as §1

[17] = system: Saccharomyces cerevisiae BY4741 SeMeCo community; test: z-score of subpopulation abundance vs DMSO median, subpopulation auxotrophic for HLUM; higher = larger share of this subpopulation than in DMSO controls; conditions: 10 µM; 24 h; SM minimal medium; subpopulation (auxotrophy): HLUM
How it was run: as §1

Row | SMILES | mean cell size [1] | z-score of subpopulation abundance [2] | z-score of subpopulation abundance [3] | z-score of subpopulation abundance [4] | z-score of subpopulation abundance [5] | z-score of subpopulation abundance [6] | z-score of subpopulation abundance [7] | z-score of subpopulation abundance [8] | z-score of subpopulation abundance [9] | z-score of subpopulation abundance [10] | z-score of subpopulation abundance [11] | z-score of subpopulation abundance [12] | z-score of subpopulation abundance [13] | z-score of subpopulation abundance [14] | z-score of prototroph abundance [15] | z-score of subpopulation abundance [16] | z-score of subpopulation abundance [17]
1 | CN1[C@@H](CC(=O)c2ccccc2)CCC[C@H]1C[C@H](O)c1ccccc1 [Lobeline hydrochloride] | 12.5 ± 0.23 | 1.16 | -0.58 | 0.36 | -0.23 | -0.29 | 0.17 | -0.75 | 0.92 | -0.13 | -0.94 | -0.48 | 0.22 | -0.75 |  |  | 
2 | CC[N+](CC)(CC)CC [Tetraethylammonium bromide] | 12.27 ± 0.094 | 0.89 | -0.06 | 1.19 | 1.18 | 0.41 |  | -0.09 | 0.12 | -0.73 | 0.38 | -0.06 | -0.37 |  | -0.64 | -0.73 | 1.04
3 | COC(=O)Nc1nc2cc(Sc3ccccc3)ccc2[nH]1 [Fenbendazole] | 12.3 ± 0.23 | 0.61 | 0.52 | -0.17 | -0.67 | 0.66 |  | -0.37 | 0.27 | 0.48 | -0.08 | -0.31 | 0.36 | 0.53 |  | 0.06 | -0.28
4 | CCS(=O)(=O)CCn1c([N+](=O)[O-])cnc1C [Tinidazole] | 12.26 ± 0.046 | -0.75 | 0.1 | 0.56 | 0.29 | 0.29 | -1.1 | -0.4 | -0.43 | -0.55 | 0.09 | -1.15 | -0.47 | -0.2 |  | -1.03 | 
5 | Cn1c(=O)c2c(ncn2CC2OCCO2)n(C)c1=O [Doxofylline] | 12.2 ± 0.51 | -0.41 | 0.55 | -0.22 | 0.9 | 0.49 |  |  | -0.67 | 0.28 | -0.64 | -0.9 | -0.34 | -0.24 | 0.31 | -0.27 | -0.8
6 | C#CCN[C@@H]1CCc2ccccc21 [Rasagiline Mesylate] | 12.49 ± 0.065 | 0.65 | 1.22 | -0.4 | 0.5 | 0.42 | -0.43 |  | -0.05 | 0.37 | 0.21 | -0.04 | -0.47 |  | 0.23 | 0.22 | 
7 | COc1ccc2cc(CCC(C)=O)ccc2c1 [Nabumetone] | 12.5 ± 0.13 | 0.05 | -1.25 | 0.54 | -0.78 | -1.42 | -0.96 | -0.64 | -0.41 | -1.5 | -0.94 | -0.91 | -0.22 | -0.43 | 1 | -1.58 | 
8 | COc1ccc2[nH]c([S+]([O-])Cc3ncc(C)c(OC)c3C)nc2c1 (stereo not drawn) [Omeprazole] | 12.3 ± 0.19 | -0.74 | 1.33 | -1.23 | 0.12 | 0.56 |  |  | -0.94 | 2.48 | 1.91 | -0.19 | -0.34 | 0.62 | -0.07 | 1.65 | -0.03
9 | Cc1c[nH]c(=O)[nH]c1=O [Thymine] | 12.4 ± 0.22 | 0.85 | 0.24 |  | 0.49 | -0.22 | 0.33 | 0.14 |  |  | 0.71 | 0.64 | 0.09 | 0.24 | -0.52 |  | 
10 | CC#C[C@]1(O)CC[C@H]2[C@@H]3CCC4=CC(=O)CCC4=C3[C@@H](c3ccc(N(C)C)cc3)C[C@@]21C [Mifepristone] | 12.3 ± 0.19 | 0.43 | 1.02 | -0.36 | 0.63 | 0.79 | 1.66 | 0.29 | 0.64 | 1.2 | 0.41 | 0.44 | 1.71 |  | -1.1 | 1.2 | 
11 | Cc1cc(O)c(C(=O)N[C@@H](C(=O)N[C@@H]2C(=O)N3C(C(=O)O)=C(CSc4nnnn4C)CS[C@H]23)c2ccc(O)cc2)cn1 [Cefpiramide sodium] | 12.3 ± 0.13 | 0.99 | -0.92 | 0.61 | -0.12 | -0.42 | 0.57 | 0.5 | 0.29 | 0.18 | 0.16 | -0.6 | -0.35 |  |  | -0.05 | 
12 | Cc1[nH]cnc1CN1CCc2c(c3ccccc3n2C)C1=O [Alosetron Hydrochloride] | 12 ± 0.2 | 0.38 | 0.02 | 1.4 | 1.07 | 0.27 |  | 0.97 | 0.96 | 0 | -0.13 | 0.08 | 0.46 | -0.03 |  | -0.22 | 1.5
13 | O=C(CCCN1CCN(c2ccccn2)CC1)c1ccc(F)cc1 [Azaperone] | 12.29 ± 0.072 | 0 | 0.29 | 0.07 | 0.24 | 0.61 |  | 0.16 | 0.85 | -0.42 | -0.03 | -0.5 | 1.31 |  | -0.1 | -0.28 | 0.31
14 | Cc1ncc([N+](=O)[O-])n1CCO [Metronidazole] | 12.4 ± 0.12 | 0.32 | 0.11 |  | -0.37 | 0.12 |  | -0.14 | -0.62 | -0.42 | 0.18 | -0.7 | 0.09 | -0.37 |  | 0.44 | 0.08
15 | COc1ccccc1N1CCN(CCCNc2cc(=O)n(C)c(=O)n2C)CC1 [Urapidil HCl] | 12.49 ± 0.088 | -0.32 | -1 | 1.09 | 0.29 | -0.25 |  | 0.01 |  | -0.53 | -0.11 | -0.67 | -0.59 | -0.71 | -0.23 |  | -0.28

Source: the supplement of paper PMC8975748
